PubChem BioAssay (Tox21)
Records with an inconclusive call do not appear. Calls of active or inactive are those of the source. Unless noted, calls follow the shape of the dose curve; as a rule, active = well fitted curve in the direction sought with a large enough effect in the repeat runs; inconclusive = weak or mixed curves; inactive = no such curve, though single readings can be large; an effect the other way counts as inactive or inconclusive.

Experiments:
[1] = A CellTox Green Cytotoxicity Assay to monitor cytotoxicity in HepG2 cells - 8 hour (AID 1224890); also: nearly all actives have a fitted effect of over 45% in size
How it was run: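 Fluorescent DNA-binding dye, 600 HepG2 cells/well, 5 h preincubation then compound in DMSO; same plates read at 0–40 h, 37 C.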

[2] = qHTS assay to identify small molecule antagonists of the androgen receptor (AR) signaling pathway using the MDA cell line in the presence of 0.5 nM R1881 - cell viability counter screen (AID 1259242); also: nearly all actives have a fitted effect of over 45% in size
How it was run: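 Human breast carcinoma MDA-kb2 cells, cultured without CO2, receive compounds alongside 0.5 nM (final) R1881 agonist. After 16 hr at 37C, viability is taken as live-cell protease signal.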

[3] = molecular target: Androgen receptor (Homo sapiens) (UniProt P10275); test: qHTS assay to identify small molecule antagonists of the androgen receptor (AR) signaling pathway using the MDA cell line in the presence of 0.5 nM R1881 (AID 1259243); also: nearly all actives have a fitted effect of over 50% in size
Sequence of Androgen receptor (Homo sapiens) (P10275 whole entry, looked up): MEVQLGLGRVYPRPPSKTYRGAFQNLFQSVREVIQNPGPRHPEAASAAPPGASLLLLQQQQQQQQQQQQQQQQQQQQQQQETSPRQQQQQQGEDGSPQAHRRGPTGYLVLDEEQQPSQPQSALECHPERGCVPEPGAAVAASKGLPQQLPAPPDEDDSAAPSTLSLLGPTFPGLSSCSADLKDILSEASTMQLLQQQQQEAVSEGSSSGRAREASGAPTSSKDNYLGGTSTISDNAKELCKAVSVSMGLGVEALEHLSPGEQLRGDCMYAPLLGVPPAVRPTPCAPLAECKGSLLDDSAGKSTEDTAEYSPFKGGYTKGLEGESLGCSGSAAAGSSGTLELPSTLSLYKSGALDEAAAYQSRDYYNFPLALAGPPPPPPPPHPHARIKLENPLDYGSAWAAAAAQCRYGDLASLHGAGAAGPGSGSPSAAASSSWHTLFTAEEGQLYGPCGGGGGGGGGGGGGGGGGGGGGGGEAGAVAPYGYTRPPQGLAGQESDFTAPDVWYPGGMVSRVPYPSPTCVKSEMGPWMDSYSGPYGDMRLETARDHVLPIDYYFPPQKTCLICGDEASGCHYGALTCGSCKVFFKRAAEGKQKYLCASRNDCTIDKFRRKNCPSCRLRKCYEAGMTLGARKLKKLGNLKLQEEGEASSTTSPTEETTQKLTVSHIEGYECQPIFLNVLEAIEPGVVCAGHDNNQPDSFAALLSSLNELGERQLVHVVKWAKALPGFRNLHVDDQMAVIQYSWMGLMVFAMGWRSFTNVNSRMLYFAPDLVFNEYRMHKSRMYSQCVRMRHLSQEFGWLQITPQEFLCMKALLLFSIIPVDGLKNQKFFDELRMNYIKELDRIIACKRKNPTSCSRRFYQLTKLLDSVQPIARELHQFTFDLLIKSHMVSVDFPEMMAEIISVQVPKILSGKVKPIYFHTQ
How it was run: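 Cells: MDA-kb2 (MMTV-luc). Stimulus: 0.5 nM R1881. Time: 16 hr, 37C, no CO2. Detection: ONE-Glo luminescence after 30 min at RT.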

[4] = molecular target: Estrogen receptor (Homo sapiens) (UniProt P03372); test: qHTS assay to identify small molecule antagonists of the estrogen receptor alpha (ER-alpha) signaling pathway using the BG1 cell line in the presence of 0.1 nM 17-beta-estradiol (AID 1259244); also: nearly all actives have a fitted effect of over 50% in size
Sequence of Estrogen receptor (Homo sapiens) (P03372 whole entry, looked up): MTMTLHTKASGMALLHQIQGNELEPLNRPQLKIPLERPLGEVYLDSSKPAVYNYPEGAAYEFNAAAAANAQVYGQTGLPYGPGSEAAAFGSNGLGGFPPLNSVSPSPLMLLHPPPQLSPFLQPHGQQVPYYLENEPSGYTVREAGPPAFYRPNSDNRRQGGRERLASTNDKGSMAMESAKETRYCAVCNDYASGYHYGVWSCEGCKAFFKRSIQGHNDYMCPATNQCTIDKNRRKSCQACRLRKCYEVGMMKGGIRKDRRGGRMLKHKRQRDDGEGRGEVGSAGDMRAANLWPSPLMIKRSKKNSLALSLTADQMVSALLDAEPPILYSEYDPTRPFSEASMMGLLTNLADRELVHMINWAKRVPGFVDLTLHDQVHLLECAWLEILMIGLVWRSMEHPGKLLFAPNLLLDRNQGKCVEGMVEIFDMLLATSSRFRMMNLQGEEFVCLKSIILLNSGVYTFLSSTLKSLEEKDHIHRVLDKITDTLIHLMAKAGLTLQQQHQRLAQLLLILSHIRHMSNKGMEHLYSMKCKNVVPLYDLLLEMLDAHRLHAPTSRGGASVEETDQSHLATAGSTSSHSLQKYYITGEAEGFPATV
How it was run: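 Seeding of stripped-serum-adapted VM7Luc4E2 cells, 24 h attachment, compound transfer, then 0.1 nM final 17beta-estradiol; after 22 h incubation, ONE-Glo reagent and luminescence reading.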

[5] = qHTS assay to identify small molecule phospholipidosis (PLD) inducers (AID 1259344; active = well fitted curve in the direction sought with a large enough effect; an effect the other way counts as inactive or inconclusive)
How it was run: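 Read-out is LipidTOX Red fluorescence (ex 595/em 615) imaged in HepG2 cells after 24 h compound exposure at 37 C, with Hoechst nuclear counterstain (ex 352/em 461) allowing per-cell normalisation.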

[6] = qHTS assay to identify small molecule HDAC inhibitors (AID 1259364);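 also: wild-type HCT-116 cells with endogenous class I/II HDAC activity; top concentration of the series differs between compounds; nearly all actives have a fitted effect of over 45% in size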
How it was run: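 After a 2 hr compound incubation (37C, 5% CO2), HCT-116 cells seeded at 1,500/well the day before received HDAC-Glo reagent; signal read as luminescence after 30 min at room temperature.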

[7] = qHTS assay to identify small molecule HDAC inhibitors - cell viability counter screen (AID 1259365); also: series mostly up to about 92 µM; nearly all actives have a fitted effect of over 50% in size
How it was run: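 Following a 2hr exposure of overnight-plated wild-type HCT-116 cells to DMSO-delivered compounds, CellTiter-Glo was added and luminescence recorded after 30min at room temperature.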

[8] = qHTS assay to identify small molecule agonists of the sonic hedgehog signaling (Shh) pathway - cell viability counter screen (AID 1259366); also: nearly all actives have a fitted effect of over 50% in size
How it was run: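 After a 4hr attachment at 37C, NIH/3T3 cells bearing an integrated Gli1-driven luciferase reporter were dosed with compounds. Treatment lasted 24hr, with the final hour including CellTiter-Fluor for a fluorescence viability measurement.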

[9] = qHTS assay to identify small molecule antagonists of the sonic hedgehog signaling (Shh) pathway - cell viability counter screen (AID 1259367); also: nearly all actives have a fitted effect of over 55% in size
How it was run: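 Fluorescence read-out (CellTiter-Fluor, 1 hr at 37C) taken after 23 hr compound treatment of 3T3 Gli1-Luc cells stimulated with conditioned medium. Cells were seeded at 2,000 per well and pre-incubated 4 hr.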

[10] = qHTS assay to identify small molecule agonists of the sonic hedgehog signaling (Shh) pathway (AID 1259368; calls by dose curve;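 also: NIH/3T3-derived 3T3Gli1-Luc cells carrying a stable Gli1-driven firefly luciferase reporter; series mostly up to about 92 µM; nearly all actives have a fitted effect of over 15% in size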)
How it was run: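 Stable NIH/3T3 Gli1-Luc reporter clone; 24 hr cpd exposure after a 4 hr settling period; luminescence endpoint.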

[11] = qHTS assay to identify small molecule antagonists of the sonic hedgehog signaling (Shh) pathway (AID 1259369; calls by dose curve; also: nearly all actives have a fitted effect of over 45% in size)
How it was run: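 Gli1 transcriptional reporter (firefly Luc) in NIH/3T3 background, conditioned-medium activated. 24hr exposure, luminescence endpoint.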

[12] = molecular target: Estrogen receptor beta (Homo sapiens) (UniProt Q92731); test: qHTS assay to identify small molecule agonists of the estrogen receptor beta (ER-beta) signaling pathway (AID 1259377; active = well fitted activation curve with a large enough effect in the signal ratio in the repeat runs, not every such curve was filed as active; the % refers to the signal ratio)
Sequence of Estrogen receptor beta (Homo sapiens) (Q92731 whole entry, looked up): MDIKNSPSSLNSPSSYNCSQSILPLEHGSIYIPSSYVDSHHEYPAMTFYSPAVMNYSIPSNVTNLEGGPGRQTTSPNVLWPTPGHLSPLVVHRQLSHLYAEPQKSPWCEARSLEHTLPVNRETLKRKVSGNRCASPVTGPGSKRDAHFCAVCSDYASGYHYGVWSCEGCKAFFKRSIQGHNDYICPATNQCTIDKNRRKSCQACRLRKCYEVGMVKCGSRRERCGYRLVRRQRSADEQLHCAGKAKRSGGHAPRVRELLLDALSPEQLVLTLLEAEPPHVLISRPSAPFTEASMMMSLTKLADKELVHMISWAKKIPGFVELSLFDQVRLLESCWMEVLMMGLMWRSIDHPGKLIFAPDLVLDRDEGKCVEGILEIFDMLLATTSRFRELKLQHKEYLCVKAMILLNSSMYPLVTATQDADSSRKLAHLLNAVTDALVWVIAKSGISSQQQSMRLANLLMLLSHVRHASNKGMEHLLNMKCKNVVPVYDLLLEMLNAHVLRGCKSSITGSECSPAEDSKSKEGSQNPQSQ
How it was run: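 In HEK293T cells bearing a UAS-beta-lactamase reporter under ER-beta control, DMSO-delivered compounds were incubated for 16 hr at 37C. Activity was detected as fluorescence 2 hours after LiveBLAzer B/G FRET substrate addition.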

[13] = molecular target: Estrogen receptor beta (Homo sapiens) (UniProt Q92731); test: qHTS assay to identify small molecule antagonists of the estrogen receptor beta (ER-beta) signaling pathway (AID 1259378; active = well fitted inhibition curve with a large enough effect in the signal ratio in the repeat runs, not every such curve was filed as active; the % refers to the signal ratio)
How it was run: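 ER-beta-UAS-bla HEK293T cells in 2% charcoal-stripped FBS medium treated with compound plus 1nM final 17-beta-estradiol for 16 hr at 37C. Beta-lactamase reporter read by FRET substrate fluorescence after 2 hours at room temperature.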

[14] = qHTS assay to identify small molecule agonists of the estrogen receptor beta (ER-beta) signaling pathway - cell viability counter screen (AID 1259380); also: nearly all actives have a fitted effect of over 30% in size
How it was run: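 In this qHTS counter screen, HEK293T cells carrying an ER-beta/UAS beta-lactamase reporter, grown in 2% charcoal-stripped FBS, received compound for 16 hr; ATP-based CellTiter-Glo luminescence was then read after 30 min at room temperature.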

[15] = molecular target: Androgen receptor (Homo sapiens) (UniProt P10275); test: qHTS assay to identify small molecule agonists of the androgen receptor (AR) signaling pathway in the presence of an antagonist (AID 1259381; calls by dose curve; also: nearly all actives have a fitted effect of over 15% in size)
How it was run: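 AR antagonist background: nilutamide 3.0uM final. Cell line: MDA-kb2, MMTV-driven luciferase, responsive to both AR and GR. Exposure 16hr, 37C, no CO2; ONE-Glo luminescence.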

[16] = qHTS assay to identify small molecule antagonists of the estrogen receptor beta (ER-beta) signaling pathway - cell viability counter screen (AID 1259382); also: series mostly up to about 92 µM; nearly all actives have a fitted effect of over 55% in size
How it was run: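 HEK293T ER-beta-UAS-bla, 2% charcoal-stripped FBS; compounds + 1nM E2 16 hr 37C; CellTiter-Glo luminescence, 30 min RT.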

[17] = molecular target: Estrogen receptor (Homo sapiens) (UniProt P03372); test: qHTS assay to identify small molecule agonists of the estrogen receptor alpha (ER-alpha) signaling pathway in the presence of an antagonist (AID 1259383; calls by dose curve; also: top concentration of the series differs between compounds; nearly all actives have a fitted effect of over 15% in size)
How it was run: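 ER-alpha agonism measured under antagonist challenge: 10.0nM ICI-182,780 (final) plus compound, 15 concentrations, 22hr, VM7Luc4E2 ERE-luciferase cells. Read by luminescence.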

[18] = qHTS assay to identify small molecule agonists or antagonists of the thyroid stimulating hormone receptor (TSHR) signaling pathway - wild type cell line counter screen (AID 1259384; calls by dose curve)
How it was run: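 Wild-type Hek293 cells, 800/well, 18 h at 37C, then compound with Ro20-1724 for 30 min RT. cAMP by HTRF (cAMP-d2/anti-cAMP cryptate), 1 h RT, fluorescence read. 15 concentrations, triplicates.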

[19] = qHTS assay to identify small molecule antagonists of the estrogen receptor alpha (ER-alpha) signaling pathway using the BG1 cell line in the presence of 0.1 nM 17-beta-estradiol - cell viability counter screen (AID 1259241); also: nearly all actives have a fitted effect of over 40% in size
How it was run: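 Measures cytotoxicity alongside the ER-alpha antagonist readout: VM7Luc4E2 cells, charcoal-stripped serum, 0.1 nM 17beta-estradiol final, 22 hr compound incubation at 37C, CellTiter-Fluor fluorescence.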

[20] = qHTS assay to identify small molecule agonists of the androgen receptor (AR) signaling pathway in the presence of an antagonist - cell viability counter screen (AID 1259379);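 also: MDA-kb2 human breast cancer cells carrying an MMTV luciferase reporter; series mostly up to about 92 µM; nearly all actives have a fitted effect of over 25% in size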
How it was run: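 Counter screen for cell viability run in parallel with the AR agonist-mode luciferase assay. MDA-kb2 cells were co-treated with nilutamide (3.0uM final) and compounds, then incubated 16 hr at 37C, and CellTiter-Fluor fluorescence was measured.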
% is scaled to controls: 0 for no effect and ±100 for the full control effect.

Oc1cn2c(n1)Nc1ccc(Cl)c(Cl)c1C2
inactive: cytotoxicity increase [1] -5.9% [at 15.8 µM] | viability change, negative = cytotoxic [2] 1.91% [at 19 µM] | activity, negative = inhibition [3] 16.6% [at 19 µM] | activity change, negative = inhibition [4] -26.8% [at 19 µM] | outcome [5] | activity change, negative = inhibition [6] -1.7% [at 19 µM] | activity change, negative = cytotoxicity [7] 1.3% [at 19 µM] | viability change, negative = cytotoxic [8] 3.75% [at 19 µM] | viability change, negative = cytotoxic [9] -4.16% [at 19 µM] | activity change [10] -0.534% [at 18.9 µM] | activity change, negative = inhibition [11] -20% [at 19 µM] | activation [12] -3.28% [at 19 µM] | activity, negative = inhibition [13] 0.533% [at 19 µM] | activity change, negative = cytotoxicity [14] 8.72% [at 19 µM] | activation [15] 1.01% [at 19 µM] | activity change, negative = cytotoxicity [16] 4.54% [at 19 µM] | activation [17] -1.28% [at 19 µM] | cAMP activity change [18] -0.126% [at 18.9 µM]

CC(C)(C)c1cc(CCC(=O)NN)cc(C(C)(C)C)c1O
inactive: outcome [1] | Potency [19] | outcome [2] | Potency [6] | outcome [7] | Potency [8] | Potency [9] | outcome [10] | Potency [11] | outcome [16] | outcome [18]

CCOC(=O)CC(=O)c1ccccc1
inactive: outcome [1] | Potency [19] | outcome [2] | outcome [7] | Potency [9] | outcome [10] | Potency [11] | Potency [12] | outcome [13] | Potency [20] | Potency [14] | outcome [16] | outcome [17] | outcome [18]

CC(CN)CC(C)(C)CCN (stereo not given)
inactive: outcome [1] | Potency [19] | Potency [6] | outcome [7] | Potency [8] | Potency [9] | outcome [10] | Potency [11] | Potency [12] | outcome [13] | Potency [20] | Potency [14] | outcome [16] | outcome [18]

Cc1cccc2nccnc12
inactive: outcome [1] | Potency [19] | outcome [2] | Potency [6] | outcome [7] | Potency [8] | Potency [9] | outcome [10] | Potency [12] | Potency [14] | outcome [16] | outcome [17] | outcome [18]

O=S(=O)(O)CCN1CCN(CCO)CC1
inactive: outcome [1] | Potency [19] | outcome [2] | Potency [6] | outcome [7] | Potency [9] | outcome [10] | Potency [11] | Potency [12] | outcome [13] | Potency [20] | Potency [14] | outcome [16] | outcome [18]

Nc1cccc(O)c1
inactive: outcome [1] | Potency [19] | outcome [2] | Potency [6] | outcome [7] | Potency [8] | Potency [9] | outcome [10] | Potency [11] | outcome [16] | outcome [17] | outcome [18]

Cc1ccc(S(=O)(=O)O)c(C)c1
inactive: outcome [1] | Potency [19] | outcome [2] | Potency [6] | outcome [7] | Potency [8] | outcome [10] | Potency [11] | Potency [20] | Potency [14] | outcome [16] | outcome [17] | outcome [18]

CC(=O)c1sc(C)nc1C
inactive: outcome [1] | Potency [19] | outcome [2] | Potency [6] | outcome [7] | Potency [9] | outcome [10] | Potency [11] | Potency [20] | Potency [14] | outcome [16] | outcome [18]

C=CC(OCC)OCC
inactive: outcome [1] | Potency [19] | outcome [2] | Potency [6] | outcome [7] | Potency [8] | outcome [10] | Potency [12] | outcome [13] | Potency [20] | Potency [14] | outcome [16]

CCc1ccc(C=O)cc1
inactive: outcome [1] | Potency [19] | outcome [2] | Potency [6] | outcome [7] | Potency [9] | outcome [10] | Potency [11] | Potency [20] | outcome [16] | outcome [18]

Cc1cc(Cl)c(C)cc1Cl
inactive: outcome [1] | outcome [2] | Potency [3] | Potency [6] | outcome [7] | Potency [8] | Potency [9] | outcome [10] | Potency [11] | Potency [12] | outcome [13] | Potency [20] | Potency [14] | Potency [15] | outcome [16]

CC[C@H](C)C(=O)O[C@H]1C[C@H](O)C=C2C=C[C@H](C)[C@H](CC[C@@H](O)C[C@@H](O)CC(=O)O)[C@H]21
inactive: outcome [1] | outcome [2] | outcome [5] | Potency [6] | outcome [7] | Potency [8] | Potency [9] | outcome [10] | Potency [11] | Potency [12] | Potency [20] | Potency [14] | outcome [17]

C=C1CC/C=C(\C)CC[C@@H]2[C@@H]1CC2(C)C
inactive: outcome [1] | outcome [2] | Potency [4] | Potency [6] | outcome [7] | Potency [8] | Potency [9] | outcome [10] | Potency [11] | Potency [12] | outcome [13] | outcome [16] | outcome [17] | outcome [18]

CC(C)C[C@H](NC(=O)CNC(=O)[C@H](Cc1ccc(O)cc1)NC(=O)[C@H](CO)NC(=O)[C@H](Cc1c[nH]c2ccccc12)NC(=O)[C@H](Cc1cnc[nH]1)NC(=O)[C@@H]1CCC(=O)N1)C(=O)N[C@@H](CCCN=C(N)N)C(=O)N1CCC[C@H]1C(=O)NCC(N)=O (stereo in doubt)
inactive: outcome [1] | outcome [2] | outcome [5] | Potency [6] | outcome [7] | outcome [10] | Potency [11] | Potency [12] | outcome [13] | Potency [20] | outcome [16]

CNS(=O)(=O)CCc1ccc2[nH]cc(C3CCN(C)CC3)c2c1
inactive: outcome [1] | outcome [2] | Potency [4] | outcome [5] | Potency [6] | outcome [7] | Potency [8] | Potency [9] | outcome [10] | Potency [11] | Potency [12] | outcome [13] | Potency [20] | Potency [14] | outcome [16] | outcome [17] | outcome [18]

CC(=C(CCOC(=O)C(C)C)SSC(CCOC(=O)C(C)C)=C(C)N(C=O)Cc1cnc(C)nc1N)N(C=O)Cc1cnc(C)nc1N
inactive: Potency [19] | outcome [2] | outcome [5] | Potency [6] | outcome [7] | outcome [10] | Potency [12] | outcome [13] | Potency [20] | Potency [14] | outcome [16] | outcome [17] | outcome [18]

OCCCCC(O)CO (stereo not given)
inactive: outcome [1] | outcome [2] | Potency [6] | outcome [7] | Potency [9] | outcome [10] | Potency [11] | Potency [12] | outcome [13] | Potency [20] | Potency [14] | outcome [16] | outcome [18]
